# Experimental data taken from PubChem BioAssay (NCI).
# This is part of a sample that, as a whole, favours compounds with a hit. Of some 83,000 tested, about 20% had one in any assay.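 Values shown are percent growth following 48 h exposure of cells in 96-well plates to a single concentration of compound; below 10 was considered active.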 A number with no mark means an inactive call. Active and inactive are the calls of the source.
# Columns and labels:
# Assay in all cases: NCI-60 one-dose screen, 48 h (100 = growth as untreated, 0 = no growth, -100 = all killed)
# Settings in all cases: 10 µM unless noted
# DU-145 prostate = test system: DU-145 prostate
# K-562 leukemia = test system: K-562 leukemia
# MALME-3M melanoma = test system: MALME-3M melanoma
# MDA-MB-231 breast = test system: MDA-MB-231 breast
# SF-268 CNS = test system: SF-268 CNS
# SF-295 CNS = test system: SF-295 CNS
# SF-539 CNS = test system: SF-539 CNS
# UACC-257 melanoma = test system: UACC-257 melanoma
# M14 melanoma = test system: M14 melanoma
# HCT-15 colon = test system: HCT-15 colon
# HT29 colon = test system: HT29 colon
# SNB-75 CNS = test system: SNB-75 CNS
# SNB-19 CNS = test system: SNB-19 CNS
# U251 CNS = test system: U251 CNS
# PC-3 prostate = test system: PC-3 prostate
# SK-MEL-5 melanoma = test system: SK-MEL-5 melanoma
# UACC-62 melanoma = test system: UACC-62 melanoma
# LOX IMVI melanoma = test system: LOX IMVI melanoma
# SK-MEL-28 melanoma = test system: SK-MEL-28 melanoma
Compound,growth (DU-145 prostate),growth (K-562 leukemia),growth (MALME-3M melanoma),growth (MDA-MB-231 breast),growth (SF-268 CNS) [%],growth (SF-295 CNS),growth (SF-539 CNS),growth (UACC-257 melanoma),growth (M14 melanoma),growth (HCT-15 colon),growth (HT29 colon),growth (SNB-75 CNS) [%],growth (SNB-19 CNS) [%],growth (U251 CNS),growth (PC-3 prostate),growth (SK-MEL-5 melanoma),growth (UACC-62 melanoma),growth (LOX IMVI melanoma),growth (SK-MEL-28 melanoma)
CCN1C(=O)N(CC)C2NC(SC)=NC21 (stereo unspecified),111%,104%,95%,103%,95.3,101%,98.7%,97.8%,100%,103%,108%,86,97.8,101%,99.5%,104%,96.2%,93.1%,97.8%
CCN(CC)CCCC(C)Nc1cc(-c2cccc(OC(F)(F)F)c2)nc2ccc(N3CCCC3)cc12 (stereo unspecified),37%,-46.5% (active),-93% (active),-50.3% (active),26,28.3%,-91.7% (active),-81.1% (active),-81.9% (active),-14.1% (active),-24.1% (active),66.5,24.2,-58.4% (active),14.3%,-98.1% (active),-86.5% (active),-80.5% (active),-93% (active)
N/C(=N\N=C\c1cc2ccccc2s1)N/N=C/c1cc2ccccc2s1,115%,97.5%,102%,95.4%,102,103%,101%,98.1%,-56.3% (active),105%,108%,95.5,97,113%,97.4%,98%,95.3%,100%,106%
O=S(=O)(c1ccccc1)N1CCCc2ccccc21,112%,97%,93.6%,98.8%,95.5,98.5%,102%,96.3%,102%,99.3%,99.8%,95,97.2,90.3%,91.3%,102%,91.7%,96.4%,105%
O=S(=O)(NCCNc1nccc(-c2c(-c3cccc(F)c3)nc3occn23)n1)c1cccc2ccccc12,53.3%,19%,56.1%,58.5%,38.6,58.6%,96.7%,77.4%,54.8%,41.5%,34.2%,61.4,67.1,59.7%,30.6%,30%,45.1%,59.7%,73%
O=C1NC(=S)NC(=O)C1=Cc1cn(Cc2ccccn2)c2ccccc12,76.8%,26.4%,85.1%,53.3%,59.6,73.6%,60.7%,87.8%,-61.2% (active),42.9%,72.2%,52.8,53.4,31.5%,47.5%,73.6%,70.5%,27.1%,73.4%
COc1cc(-c2nc3sccn3c2-c2ccnc(NCCNS(=O)(=O)c3ccc(F)cc3)n2)ccc1F,19.6%,5.81% (active),-34.2% (active),22.3%,19,4.27% (active),31.2%,-12.7% (active),9.49% (active),13.2%,10.8%,52.7,35.7,17.5%,6.16% (active),-75.3% (active),-65.2% (active),4.75% (active),19.2%
COc1cc(C2CC(c3cccc(Nc4ccncc4)c3)=NN2c2ccc(Cl)cc2)cc(OC)c1OC (stereo unspecified),-17.5% (active),-0.526% (active),-85.2% (active),24.8%,44.5,-55.1% (active),68.3%,-6.07% (active),101%,-36.4% (active),-30.3% (active),26.1,57.9,-53.2% (active),-22% (active),-50.7% (active),91.1%,-88.8% (active),-83.2% (active)
CC(C)(O)C1CCCN1C(=O)c1ccccc1I (stereo unspecified),111%,83.5%,109%,84%,91.5,84.4%,105%,104%,95.1%,98.7%,95.4%,100,78.2,98.3%,80.7%,92.9%,64.3%,101%,105%
